Experimental data from PubChem BioAssay (NCI).
Compounds without any hit were thinned out: in the full panel of roughly 79,000, 15% have a hit. Calls of active or inactive are those of the source. Cut-off read from the data, not from the text of the source: active = growth inhibition above about 70%; inactive = the rest.

Assays:
[1] = NCI Yeast Anticancer Drug Screen. Data for the wt1 strain (AID 149);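 note: 0% = growth of vehicle-treated wt1 cultures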; details: S. cerevisiae wt1 strain (SPY 50644) growth inhibition, stronger effect = higher value
Summary of the method: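 wt1 strain grown with compound or vehicle; inhibition taken from the growth difference.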

[2] = NCI Yeast Anticancer Drug Screen. Data for the rad50EPP+ strain (AID 151);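 note: 0% = growth of vehicle-treated control cultures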; details: S. cerevisiae rad50 mutant strain, stronger effect = higher value
Summary of the method: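 Compounds were applied to the rad50EPP+ yeast strain, which bears a defined DNA repair alteration, and growth inhibition was determined relative to vehicle-treated cultures.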

[3] = NCI Yeast Anticancer Drug Screen. Data for the rad50 strain (AID 155);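 note: 0% = growth of vehicle-only cultures of the same strain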; details: S. cerevisiae rad50 strain growth inhibition, stronger effect = higher value
Summary of the method: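 DNA repair mutant yeast, compound exposure, growth read-out; inhibition is taken relative to vehicle.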

[4] = NCI Yeast Anticancer Drug Screen. Data for the mec2-1 strain (AID 157); details: S. cerevisiae mec2-1 strain, stronger effect = higher value
Summary of the method: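 Strain: mec2-1 (DNA repair/cell cycle alteration). Compound exposure, then growth measured; inhibition expressed relative to vehicle.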

[5] = NCI Yeast Anticancer Drug Screen. Data for the rad14 strain (AID 159);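 note: 0% = growth of vehicle-treated control cultures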; details: S. cerevisiae rad14 strain growth inhibition, stronger effect = higher value
Summary of the method: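 DNA repair-defective yeast, compound-exposed; % growth inhibition derived by comparison with vehicle-treated controls.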

[6] = NCI Yeast Anticancer Drug Screen. Data for the sgs1 mgt1 strain (AID 161);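 note: 0% = growth of cultures given vehicle only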; details: S. cerevisiae sgs1 mgt1 strain, stronger effect = higher value
Summary of the method: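 Inhibition of yeast growth, normalised to vehicle-treated controls, is reported for a strain bearing genetic alterations in DNA damage repair.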

[7] = NCI Yeast Anticancer Drug Screen. Data for the CLN2oe strain (AID 163);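 note: 0% = growth of vehicle-only control cultures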; details: S. cerevisiae CLN2oe strain, stronger effect = higher value
Summary of the method: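 Growth of a genetically modified yeast strain is measured after compound exposure and compared with cultures given vehicle alone.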

[8] = NCI Yeast Anticancer Drug Screen. Data for the cln2 rad14 strain (AID 165);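 note: 0% = growth equal to vehicle treated cultures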; details: S. cerevisiae cln2 rad14 strain, stronger effect = higher value
Summary of the method: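 Compounds are applied to the cln2 rad14 yeast strain, and growth is then compared with that of vehicle-treated cultures to give inhibition.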

[9] = NCI Yeast Anticancer Drug Screen. Data for the bub3 strain (AID 167); details: S. cerevisiae bub3 mutant strain, stronger effect = higher value
Summary of the method: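 In this screen, a yeast mutant lacking normal mitotic checkpoint function is challenged with compound. Relative growth versus vehicle gives the inhibition value.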

[10] = NCI Yeast Anticancer Drug Screen. Data for the wt2 strain (AID 169);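 note: 0% = growth of vehicle-treated yeast cultures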; details: S. cerevisiae wt2 strain growth inhibition, stronger effect = higher value
Summary of the method: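 This strain belongs to a panel of yeast strains with defined genetic alterations in DNA damage repair or cell cycle control. Compounds are applied, and growth inhibition is measured against vehicle-treated cultures.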

[11] = NCI Yeast Anticancer Drug Screen. Data for the mlh1 strain (AID 171);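 note: 0% = growth of vehicle-treated control cultures of the same strain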; details: S. cerevisiae mlh1 strain growth inhibition, stronger effect = higher value
Summary of the method: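 Growth of the mutant yeast strain after compound exposure, expressed as inhibition relative to vehicle-only controls.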

[12] = NCI Yeast Anticancer Drug Screen. Data for the sgs1 strain (AID 173);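 note: 0% = growth of vehicle-only control cultures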; details: S. cerevisiae sgs1 mutant, stronger effect = higher value
Summary of the method: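 Growth of a yeast strain bearing a defined genetic alteration is measured after compound treatment. Inhibition is expressed relative to vehicle-only controls.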

[13] = NCI Yeast Anticancer Drug Screen. Data for the mlh1 rad18 strain (AID 175); details: S. cerevisiae mlh1 rad18 strain growth inhibition, stronger effect = higher value
Summary of the method: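 Read-out is yeast growth inhibition, calculated against vehicle-only controls. The compound was applied to a strain engineered with DNA damage repair alterations.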

[14] = NCI Yeast Anticancer Drug Screen. Data for the rad18 strain (AID 177); details: S. cerevisiae rad18 mutant growth inhibition, stronger effect = higher value
Summary of the method: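 Growth of the mutant yeast strain after compound exposure, normalised to vehicle-only cultures.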

[15] = at 5.0 µM (retest, dose inferred, filed as 0.5)
[16] = at 50.0 µM (retest, dose inferred, filed as 5.0)

Measured: growth inhibition

Oc1ccc(Cc2nccc3cc(O)c(O)cc23)cc1O
inactive: [1]; at 1.2 µM -9% | [1]; at 3.7 µM 2% | [1]; at 11.0 µM 3% | [1]; at 33.0 µM 19% | [1]; at 100.0 µM 66% | [2]; at 1.2 µM 16% | [2]; at 3.7 µM 31% | [2]; at 11.0 µM 22% | [2]; at 33.0 µM 24% | [2]; at 100.0 µM 33% | [3]; at 1.2 µM 3% | [3]; at 3.7 µM -6% | [3]; [15] 47% | [3]; at 11.0 µM 7% | [3]; at 33.0 µM 11% | [3]; [16] 66% | [3]; at 50.0 µM 48.9% | [3]; at 100.0 µM 28% | [4]; at 1.2 µM 21% | [4]; at 3.7 µM 28% | [4]; [15] 46% | [4]; at 11.0 µM 33% | [4]; at 33.0 µM 47% | [4]; at 50.0 µM -25.4% | [5]; at 1.2 µM 0% | [5]; at 3.7 µM 14% | [5]; at 11.0 µM 10% | [5]; at 33.0 µM 22% | [5]; at 100.0 µM 51% | [6]; [15] -1% | [6]; [16] 35% | [6]; at 50.0 µM 16.4% | [7]; at 1.2 µM 14% | [7]; at 3.7 µM 11% | [7]; at 11.0 µM 24% | [7]; at 33.0 µM 27% | [7]; at 100.0 µM 55% | [8]; [15] 43% | [8]; [16] 63% | [8]; at 50.0 µM -42.5% | [9]; at 1.2 µM 34% | [9]; at 3.7 µM 46% | [9]; [15] 20% | [9]; at 11.0 µM 57% | [9]; at 33.0 µM 68% | [9]; [16] 59% | [9]; at 50.0 µM 28.6% | [10]; at 1.2 µM -9% | [10]; at 3.7 µM 16% | [10]; at 11.0 µM 31% | [10]; at 33.0 µM 41% | [11]; at 1.2 µM -2% | [11]; at 3.7 µM 11% | [11]; at 11.0 µM 18% | [11]; at 33.0 µM 32% | [11]; at 100.0 µM 65% | [12]; at 1.2 µM 40% | [12]; at 3.7 µM 37% | [12]; at 11.0 µM 42% | [12]; at 33.0 µM 52% | [13]; [15] 33% | [13]; [16] 66% | [13]; at 50.0 µM 53.1% | [14]; at 1.2 µM -10% | [14]; at 3.7 µM 4% | [14]; at 11.0 µM 14% | [14]; at 33.0 µM 5% | [14]; at 100.0 µM 14%
active: [4]; [16] 73% | [4]; at 100.0 µM 77% | [9]; at 100.0 µM 79% | [10]; at 100.0 µM 70% | [12]; at 100.0 µM 73%
